As a reminder, the AC50 is the concentration at which the activity in the assay is half-maximal.

Activity calls are given as the source filed them. Rule for the calls: active = hit-call score of the fitted dose curve at least 0.9, where 1 is the maximum; inactive = score below 0.9.

A short description of the assay: ATG_CRE_CIS: Attagene CIS-FACTORIAL HepG2 Assay for human cAMP Responsive Element (CRE) binding protein 3 (AID 2282926). The note with it: HepG2 CRE cis-reporter, Attagene multiplexed mRNA; actives raise or lower the signal. On the procedure: ATG_CIS is a cell-based, multiplexed-readout assay that uses HepG2, a human liver cell line, with measurements taken at 24 hours after chemical dosing in a 24-well plate.ATG_CRE_CIS is one of 52 assay component(s) measured or calculated from the ATG_CIS assay. It is designed to make measurements of mRNA induction, a form of inducible reporter, as detected with fluorescence intensity signals by Reverse transcription polymerase chain reaction (RT-PCR) and Capillary electrophoresis technology.Data from the assay component ATG_CRE_CIS was analyzed into 1 assay endpoint. This assay endpoint, ATG_CRE_CIS, was analyzed with bidirectional fitting relative to DMSO as the negative control and baseline of activity. Using a type of inducible reporter, measures of mRNA for gain or loss-of-signal activity can be used to understand the reporter gene at the transcription factor-level as they relate to the gene CREB3. Furthermore, this assay endpoint can be referred to as a primary readout, because this assay has produced multiple assay endpoints where this one serves a reporter gene function. To generalize the intended target to other relatable targets, this assay endpoint is annotated to the dna binding intended target family, where the subfamily is basic leucine zipper.
Human liver HepG2 cells are transiently transfected with multiple reporter transcription units (MRTUs) in 6-well plates using FuGene 6 reagent (Roche; 3 ml FuGene/1 mg DNA). The MRTU constructs are regulated by a cis-regulating element (promoter). […] A major difference between the CIS and TRANS system is that in CIS activities of endogenous TFs are measured, whereas the TRANS assay evaluates changes in activities of exogenous, chimeric NR-Gal4 proteins. […] At the end of 24 hour incubation, total RNA was isolated using TriZol reagent (Invitrogen). The isolated RNA is then reverse-transcribed using oligo(dT) primer and Mo-MLV reverse transcriptase (Invitrogen) with DNAse I (Ambion) treatment for 30 min. The one-tenth of the produced cDNA was amplified by PCR using Taq DNA polymerase (Invitrogen) and two reporter sequence-specific primers. The PCR products were fluorescently labeled by primer extension with 6-arboxyfluorescein (6-FAM) 5'-labeled reporter sequence-specific primer (2 min at 95 C, 20 s at 68 C and 10 min at 72 C) and these products were digested with 5U of HpaI (New England Biolabs) for 2h at 37 C. The fragments were purified using Qiaquick PCR columns (Qiagen), analyzed on an ABI 3130xL genetic analyzer (Applied Biosystems) with peak positions identified by using a set of X-rhodamine (ROX)-labeled MapMarker1000 molecular weight standards (BioVentures). The raw capillary electrophoresis data was processed using Attagraph software (Attagene).
Consider `O=C(O)c1c(Cl)ccc2cc(Cl)cnc12`, for which the result was inactive.

Take `O=P(O)(O)CCCl`: the result was inactive.

With `C=CCOC(=O)C(C)(C)OC(=O)c1cc(-n2c(=O)cc(C(F)(F)F)n(C)c2=O)ccc1Cl`, the AC50 was 13.3 µM (active).

As to `COC(=O)N(C(=O)N1CO[C@@]2(C(=O)OC)Cc3cc(Cl)ccc3C2=N1)c1ccc(OC(F)(F)F)cc1`, the AC50 was 0.67 µM (active).

`C=C(C)CN(CC)c1c([N+](=O)[O-])cc(C(F)(F)F)cc1[N+](=O)[O-]`: the call was inactive.

As for `COP(=S)(OC)Oc1ccc([N+](=O)[O-])c(C)c1`, the AC50 is 17.8 µM (active).

As for `CO/N=C(/C1=NOCCO1)c1ccccc1Oc1ncnc(Oc2ccccc2Cl)c1F`, the AC50 was 0.858 µM (active).

Take `COc1ccc(-c2ccccc2)cc1NNC(=O)OC(C)C`: the compound was called inactive.

Consider `CC1(C)CCC(=Cc2ccc(Cl)cc2)C1(O)Cn1cncn1` (stereo not given), for which the compound was called inactive.

On to `CS(=O)(=O)c1ccc(C(=O)C2C(=O)CCCC2=O)c([N+](=O)[O-])c1`, for which the call was inactive.

Consider `Cc1cc(C)nc(Nc2ccccc2)n1`, for which the AC50 is 7.42 µM (active).

For the compound `O=C1C2CC=CCC2C(=O)N1SC(Cl)(Cl)Cl` (stereo not given), the result was inactive.

Take `CCOc1cc(C(C)(C)C)ccc1C1COC(c2c(F)cccc2F)=N1` (stereo not given): the AC50 was 4.09 µM (active).

With `CCSC(=O)N1CCCCCC1`, the compound was classed as inactive.

As to `CNC(=O)Oc1cccc2ccccc12`, the call was inactive.

In the case of `CCOc1nc(C(Cl)(Cl)Cl)ns1`, the AC50 is 20.8 µM (active).

As for `N#Cc1c[nH]cc1-c1cccc2c1OC(F)(F)O2`, the AC50 was 10.8 µM (active).

On to `Clc1cccc(C(Cl)(Cl)Cl)n1`, for which the outcome was inactive.

In the case of `CCCCC(C#N)(Cn1cncn1)c1ccc(Cl)cc1` (stereo not given), the outcome was inactive.

For `CC(C)(C)C(=O)C(Oc1ccc(Cl)cc1)n1cncn1` (stereo not given), the AC50 is 41.9 µM (active).

Regarding `O=c1n(Cl)c(=O)n(Cl)c(=O)n1Cl`, the result was inactive.

On to `CC(C)Nc1nc(Cl)nc(NC(C)C)n1`, for which the result was inactive.

Take `CCNC(=O)NC(=O)C(C#N)=NOC`: the call was inactive.

For `CC1(C)C(C=C(Cl)Cl)C1C(=O)OC(C#N)c1cccc(Oc2ccccc2)c1` (stereo not given), the result was inactive.

`COc1cc(Cl)c(OC)cc1Cl`: the result was inactive.

In the case of `OC(c1ccc(Cl)cc1)(c1ccc(Cl)cc1)C(Cl)(Cl)Cl`, the compound was called inactive.

With `CC(C)NC(=O)N1CC(=O)N(c2cc(Cl)cc(Cl)c2)C1=O`, the call was inactive.

On to `Cc1ccc(N=CN(C)C=Nc2ccc(C)cc2C)c(C)c1`, for which the outcome was inactive.

As for `COCC(C)N(C(=O)CCl)c1c(C)csc1C` (stereo not given), the AC50 is 1.83 µM (active).

Consider `COC(=O)c1c(C(F)F)nc(C(F)(F)F)c(C2=NCCS2)c1CC(C)C`, for which the AC50 is 9.92 µM (active).

Consider `COP(=O)(OC)O/C(C)=C/C(=O)N(C)C`, for which the call was inactive.

For `CC1(C)C(C(=O)OC(C#N)c2cccc(Oc3ccccc3)c2)C1(C)C` (stereo not given), the compound was called inactive.

For the compound `CCN(CC)C(=O)C(C)Oc1cccc2ccccc12` (stereo not given), the AC50 is 2.24 µM (active).

Regarding `CN/C(=N\[N+](=O)[O-])NCc1cnc(Cl)s1`, the compound was classed as inactive.

Consider `N#CN=C1SCCN1Cc1ccc(Cl)nc1`, for which the compound was classed as inactive.

Turning to `COC(=O)NC(=S)Nc1ccccc1NC(=S)NC(=O)OC`, the AC50 was 29 µM (active).

Take `CC(C)C1(C)N=C(c2ncccc2C(=O)O)NC1=O` (stereo not given): the outcome was inactive.

For the compound `CCC(C)n1c(=O)[nH]c(C)c(Br)c1=O` (stereo not given), the result was inactive.

Consider `CC(C)N1C(=O)N(c2ccccc2)CSC1=NC(C)(C)C`, for which the compound was classed as inactive.

On to `CC(C)N1C(=O)c2ccccc2NS1(=O)=O`, for which the call was inactive.

The values are drawn from PubChem BioAssay (EPA / NIEHS).
